17 compounds from ChEMBL document CHEMBL1961873, “Compounds: GSK PKIS; Assays: Nanosyn kinase panel” (2012) can be followed below.

The target in assay [1] is Dual specificity protein kinase CLK3 (Homo sapiens) (UniProt P49761). The following applies: at 1 µM.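 Note: each value is the mean inhibition of CLK3.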
Assay [2] has as its target Dual specificity tyrosine-phosphorylation-regulated kinase 1A (Homo sapiens) (UniProt Q13627). The settings on record: at 0.1 µM.
For assay [3] the target is unchanged. The following applies: at 1 µM.
Assay [4] has as its target Dual specificity tyrosine-phosphorylation-regulated kinase 1B (Homo sapiens) (UniProt Q9Y463). The following applies: at 0.1 µM.
Assay [5] shares this target. The following applies: at 1 µM.
For assay [6], the target named is T1, Dual specificity tyrosine-phosphorylation-regulated kinase 2 (Homo sapiens) (UniProt Q92630).
T1 sequence (whole entry): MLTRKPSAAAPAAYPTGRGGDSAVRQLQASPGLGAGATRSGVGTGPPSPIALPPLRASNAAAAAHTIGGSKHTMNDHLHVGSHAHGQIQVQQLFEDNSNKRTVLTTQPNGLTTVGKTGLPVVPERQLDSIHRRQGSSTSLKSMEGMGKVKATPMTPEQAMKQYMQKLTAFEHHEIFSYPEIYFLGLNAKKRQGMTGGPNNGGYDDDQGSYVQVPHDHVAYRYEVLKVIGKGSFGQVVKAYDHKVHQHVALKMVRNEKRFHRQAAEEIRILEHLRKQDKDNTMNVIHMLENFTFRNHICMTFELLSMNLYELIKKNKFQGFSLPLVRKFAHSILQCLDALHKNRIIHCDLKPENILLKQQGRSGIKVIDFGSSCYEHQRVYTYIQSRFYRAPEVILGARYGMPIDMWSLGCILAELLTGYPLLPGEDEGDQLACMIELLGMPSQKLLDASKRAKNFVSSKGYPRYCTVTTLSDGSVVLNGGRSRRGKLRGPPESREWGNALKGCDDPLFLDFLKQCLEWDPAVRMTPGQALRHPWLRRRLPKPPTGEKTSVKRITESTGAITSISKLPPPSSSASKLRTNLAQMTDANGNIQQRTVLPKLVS
The settings on record: at 0.1 µM.

Assay [7] concerns the target T1, Dual specificity tyrosine-phosphorylation-regulated kinase 2 (Homo sapiens). The settings on record: at 1 µM.
Assay [8] addresses Glycogen synthase kinase-3 alpha (Homo sapiens) (UniProt P49840). The following applies: at 0.1 µM.
The target is the same in assay [9]. The following applies: at 1 µM.
For assay [10], the target named is Glycogen synthase kinase-3 beta (Homo sapiens) (UniProt P49841). The following applies: at 0.1 µM.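 Note: values are mean percent inhibition of GSK3B activity, from the GSK Published Kinase Inhibitor Set (PKIS) screening dataset.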
Glycogen synthase kinase-3 beta (Homo sapiens), sequence (P49841 whole entry, looked up): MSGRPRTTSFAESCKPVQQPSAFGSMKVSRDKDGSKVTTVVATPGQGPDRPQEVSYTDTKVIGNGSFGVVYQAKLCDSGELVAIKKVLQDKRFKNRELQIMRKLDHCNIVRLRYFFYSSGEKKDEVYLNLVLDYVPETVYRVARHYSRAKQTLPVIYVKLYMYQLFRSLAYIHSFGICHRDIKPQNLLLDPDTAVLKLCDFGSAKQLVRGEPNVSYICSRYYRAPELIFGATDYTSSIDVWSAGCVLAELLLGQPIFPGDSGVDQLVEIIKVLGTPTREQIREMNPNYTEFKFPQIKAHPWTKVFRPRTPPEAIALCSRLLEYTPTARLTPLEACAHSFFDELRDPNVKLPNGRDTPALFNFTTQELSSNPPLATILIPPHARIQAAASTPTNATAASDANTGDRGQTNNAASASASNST

Dual specificity protein kinase CLK3 (Homo sapiens), sequence (P49761 whole entry, looked up): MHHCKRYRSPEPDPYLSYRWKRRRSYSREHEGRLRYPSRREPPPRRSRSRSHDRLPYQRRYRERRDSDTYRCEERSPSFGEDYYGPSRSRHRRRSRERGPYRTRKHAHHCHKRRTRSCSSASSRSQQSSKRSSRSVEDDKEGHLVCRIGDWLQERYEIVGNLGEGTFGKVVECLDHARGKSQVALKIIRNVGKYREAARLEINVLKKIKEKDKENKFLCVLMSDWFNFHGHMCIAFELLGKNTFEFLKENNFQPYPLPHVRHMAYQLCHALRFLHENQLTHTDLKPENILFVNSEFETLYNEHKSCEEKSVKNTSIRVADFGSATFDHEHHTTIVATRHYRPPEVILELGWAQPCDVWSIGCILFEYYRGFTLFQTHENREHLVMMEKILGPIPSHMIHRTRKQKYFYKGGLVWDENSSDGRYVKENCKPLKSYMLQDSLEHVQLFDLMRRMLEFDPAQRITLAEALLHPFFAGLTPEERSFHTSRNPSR
Glycogen synthase kinase-3 alpha (Homo sapiens), sequence (P49840 2-483 limits assumed): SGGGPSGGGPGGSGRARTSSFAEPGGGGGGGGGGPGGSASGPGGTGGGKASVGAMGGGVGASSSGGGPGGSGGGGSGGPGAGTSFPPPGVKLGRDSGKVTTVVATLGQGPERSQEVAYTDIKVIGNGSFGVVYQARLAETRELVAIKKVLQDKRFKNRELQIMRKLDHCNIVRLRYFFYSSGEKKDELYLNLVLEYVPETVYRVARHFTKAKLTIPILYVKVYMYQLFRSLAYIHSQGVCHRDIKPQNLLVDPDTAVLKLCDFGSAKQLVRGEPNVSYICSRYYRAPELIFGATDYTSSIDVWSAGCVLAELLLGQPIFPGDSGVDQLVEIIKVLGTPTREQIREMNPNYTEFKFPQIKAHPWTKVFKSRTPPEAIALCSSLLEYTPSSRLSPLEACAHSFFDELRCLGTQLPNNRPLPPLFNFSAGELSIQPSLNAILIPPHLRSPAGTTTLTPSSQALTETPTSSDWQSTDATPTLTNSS
Dual specificity tyrosine-phosphorylation-regulated kinase 1B (Homo sapiens), sequence (Q9Y463 whole entry, looked up): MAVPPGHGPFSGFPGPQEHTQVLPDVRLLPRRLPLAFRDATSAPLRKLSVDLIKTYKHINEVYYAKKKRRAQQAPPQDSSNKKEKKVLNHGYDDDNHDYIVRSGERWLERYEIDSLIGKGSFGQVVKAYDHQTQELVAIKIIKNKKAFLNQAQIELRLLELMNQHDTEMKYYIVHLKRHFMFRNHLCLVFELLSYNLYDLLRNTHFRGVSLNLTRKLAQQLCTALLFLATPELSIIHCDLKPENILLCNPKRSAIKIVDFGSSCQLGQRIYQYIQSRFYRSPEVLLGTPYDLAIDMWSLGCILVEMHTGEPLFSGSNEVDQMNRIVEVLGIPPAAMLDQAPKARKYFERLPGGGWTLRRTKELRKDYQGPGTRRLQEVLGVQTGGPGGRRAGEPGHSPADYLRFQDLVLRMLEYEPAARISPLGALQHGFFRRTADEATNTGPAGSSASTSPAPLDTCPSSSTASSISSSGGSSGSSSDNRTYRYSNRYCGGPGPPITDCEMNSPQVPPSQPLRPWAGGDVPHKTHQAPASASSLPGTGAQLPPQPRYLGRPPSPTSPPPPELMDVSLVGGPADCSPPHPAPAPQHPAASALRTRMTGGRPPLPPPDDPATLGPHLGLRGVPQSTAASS

Usually inhibition stands for the relative decrease from the control value, in per cent. With `[O-][S+]1CCN(Cc2ccc(-c3ccc4ncnc(Nc5ccc(OCc6ccccc6)c(F)c5)c4c3)o2)CC1`, the inhibition came out at 11.2% in assay [1]; 2.61% in assay [2]; 2.98% in assay [3]; 1.09% in assay [4]; 1.08% in [5]; 1.63% in [6]. Besides, the inhibition in assay [7] is 3.4%; in [8], 0.27%; in assay [9], 2.88%; in [10] it was -0.3%.

As to `Cn1cc(C=C2C(=O)Nc3cccnc32)c2ccccc21`, the inhibition in assay [1] was -1.26%; in assay [2], 2.68%; in assay [3], 10.6%; in [4] it was 0.78%; in assay [5] it was 4.49%; in [6] it was 2.52%. Moreover, the inhibition in [7] came out at 4.08%; in [8] it was 4.33%; in [9], 12.2%; in [10] it was 3.54%.

On to `O=C1NC(=O)C(c2cccc(Cl)c2)=C1Nc1ccc(O)c(Cl)c1`, for which the inhibition was found to be 5.01% in assay [1]; 2.08% in assay [2]; 17.3% in assay [3]; 1.51% in [4]; 8.29% in assay [5]; 1% in assay [6]. Also, the inhibition in assay [7] was determined as 0.69%.

On to `O=C1NC(=O)C(c2ccccc2Cl)=C1Nc1cccc(O)c1`, for which the inhibition came to 21.8% in assay [1]; 8.06% in assay [2]; 38.5% in [3]; 2.78% in assay [4]; 15.2% in assay [5]; 3.09% in assay [6]. Also, the inhibition in assay [7] came to 2.96%.

For `Nc1nc(-c2ccc3c(c2)C(=Cc2cc(Br)c(O)c(Br)c2)C(=O)N3)cs1`, the inhibition in assay [1] was 2.88%; in assay [2], 1.71%; in [3], 4.89%; in [4], 1.38%; in assay [5], 3.44%; in assay [6] it was -2.46%. Further, the inhibition in assay [7] was -0.96%; in assay [8], 0.62%; in [9] it was 4.94%; in [10], 0.83%.

Regarding `N#Cc1c(NC(=O)c2cccc3ccccc23)sc2c1CCCC2`, the inhibition was determined as 1.09% in assay [1]; 1.07% in assay [2]; 4.31% in assay [3]; 0.47% in [4]; 1.43% in assay [5]; 1.86% in [6]. Further, the inhibition in assay [7] was 2.69%; in [8], 5.51%; in [9], 6.65%; in assay [10], 3.72%.

For the compound `CC1=C(C(=O)Nc2ccc3[nH]ncc3c2)C(c2ccc(F)cc2)NC(=O)N1` (stereo not drawn), the inhibition in assay [1] is 1.47%; in assay [2], 1.78%; in assay [3], 1.58%; in assay [4], -0.22%; in assay [5] it was 3.29%; in [6] it was 0.94%. For the same compound, the inhibition is 2.08% in assay [7], -0.66% in assay [8], -0.33% in [9] and -0.1% in [10].

In the case of `COc1ccc(-c2ccncc2)cc1C(N)=O`, the inhibition in assay [1] was 0.61%; in assay [2], 3.91%; in [3] it was 6.95%; in [4], -1.51%; in assay [5] it was 2.44%; in [6] it was 3.8%. The inhibition is 9.87% in [7], 3% in [8], 4.53% in assay [9] and 2.89% in assay [10].

Turning to `COc1ccc(-c2coc3ncnc(N)c23)cc1`, the inhibition was 1.54% in [1]; 3.61% in assay [2]; 19.2% in assay [3]; -0.37% in assay [4]; 5.22% in [5]; 3.83% in assay [6]. For the same compound, the inhibition in [7] came out at 4.61%; in assay [8], 2.73%; in assay [9] it was 3.86%; in assay [10], 0.71%.

Turning to `Nc1nc(-c2ccccn2)c(-c2ccc3ncccc3n2)s1`, the inhibition was 4.76% in [1]; 7.05% in [2]; 18.3% in assay [3]; 3.14% in assay [4]; 8.56% in [5]; 2.04% in [6]. In addition, the inhibition in assay [7] worked out at 4.58%; in assay [8] it was 3.86%; in [9], 12.8%; in assay [10], 3.76%.

With `NS(=O)(=O)c1ccc(N/N=C2\C(=O)Nc3ccc(C(=O)NCCc4c[nH]cn4)cc32)cc1`, the inhibition turned out to be 24.2% in assay [1]; 6.64% in [2]; 30.6% in [3]; 5.35% in assay [4]; 31.5% in [5]; 6.85% in assay [6]. Also, the inhibition in assay [7] came to 33.4%; in assay [8] it was 50.7%; in [9], 86.8%; in assay [10] it was 51%.

Turning to `CS(=O)(=O)CCN(CC#N)Cc1ccc(-c2ccc3ncnc(Nc4ccc(OCc5cccc(F)c5)c(Cl)c4)c3c2)o1`, the inhibition in [1] is -4.13%; in assay [2], -2.78%; in [3], -0.17%; in assay [4], -4.49%; in assay [5], -3.08%; in assay [6], 0.54%. Further, the inhibition in assay [7] is 0.76%; in assay [8] it was -1.48%; in [9], 0.08%; in [10], -2.26%.

As to `O=C1Nc2ccc(C(=O)c3ccco3)cc2C1=Cc1cc(Cl)c(O)c(Cl)c1`, the inhibition in assay [1] amounted to 63.8%; in assay [2], 40.5%; in assay [3], 78.3%; in assay [4] it was 47.4%; in assay [5] it was 81.5%; in assay [6], 3.34%. In addition, the inhibition in assay [7] stood at 13.4%; in assay [8], 24.5%; in assay [9], 70.1%; in assay [10], 31.1%.

As for `CC(=O)Nc1cccc(C#Cc2cncnc2Nc2ccc(OCc3cccc(F)c3)c(Cl)c2)n1`, the inhibition in [1] is -0.85%; in [2] it was -0.63%; in assay [3] it was -0.35%; in assay [4] it was 1.51%; in assay [5], 2.18%; in assay [6], -0.79%. The inhibition in assay [7] was -0.95%; in assay [8], 0.36%; in assay [9], 1.39%; in [10] it was 1.37%.

In the case of `O=C(Nc1n[nH]c2nc(-c3ccco3)c(Br)cc12)C1CC1`, the inhibition in assay [1] amounted to 2.72%; in assay [2], 1.71%; in assay [3], 4.33%; in assay [4] it was 0.48%; in [5], 3.25%; in assay [6] it was 3.03%. For the same compound, the results for the inhibition in [7], in [8] and in assay [9] were 4.31%, 36.9% and 80.6%, respectively.

Regarding `Cc1cccc(-c2n[nH]cc2-c2ccc3ncccc3n2)n1`, the inhibition in assay [1] was -3.14%; in assay [2], 1.27%; in [3], 6.72%; in [4] it was -0.18%; in [5], 4.09%; in assay [6], 0.1%. For the same compound, the inhibition in assay [7] is 4.03%; in assay [8], 0.39%; in assay [9] it was 1.15%; in assay [10], -0.14%.

Take `COc1cc2ncn(-c3cc(O[C@@H](C)c4ccccc4Cl)c(C(N)=O)s3)c2cc1OC`: the inhibition in assay [1] is 2.08%; in [2], 4.47%; in [3], 8.19%; in assay [4], -0.84%; in assay [5], 5.29%; in assay [6] it was 2.62%. For the same compound, the inhibition was found to be 3.36% in assay [7], 3.02% in assay [8], 6.38% in assay [9] and 2.25% in assay [10].
